# Experimental data reported in PubChem BioAssay.
# Calls of active or inactive are those of the source.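 How the source made its calls, unless noted: active means fluorescence slope higher than the sample average by over 3 SD (cut at about -0.22 in these data, passing the limit was not always enough); inactive means the rest.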
# Key:
# [1] = inhibitors of TNFa-induced NFkB p65 translocation, primary screen, imaging, HUVEC, MLSMR starter and 10KST1 sets (AID 438;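 active means inhibition above 20% together with a positive visual image hit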;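 further: compound added about 3h40 before a 20 min TNFalpha stimulation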;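 on inhibition: signal is the nuclear over cytoplasmic p65 intensity ratio per well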); settings: HUVEC TNFa-induced p65 nuclear translocation; cell count: measured here: nuclei count (cytotoxicity indicator), at 2.08 µM; inhibition: at 2 µM, stronger effect = higher value, 0% TNFa-plus-vehicle, 100% no-TNFa wells
# [2] = inhibitors of mutant huntingtin aggregation, primary screen, imaging, exon1htt(103Q)mCFP cells, high-content imaging (AID 483;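 active means visual image review flags a hit and inhibition of aggregation exceeds 20%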;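 further: compound exposure lasted 3 days before fixation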;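 on nuclei count: percent of the per-plate median nuclei count of sample wells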); settings: exon1htt(103Q)mCFP cell line, aggregate imaging, at 2 µM; inhibition of aggregation: stronger effect = higher value; nuclei count: measured here: cell count, toxicity
# [3] = inhibitors of E-selectin induction by TNFa, primary screen, imaging, HUVEC, immunofluorescence, MLSMR starter and 10KST1 sets (AID 487;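 active means visually confirmed hit in the image check and inhibition above 20%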;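 on inhibition: signal is fraction of cell area covered by stained E-selectin grains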;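 on nuclei count: 100% = median nuclei count of all wells on the same plate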); settings: HUVEC TNFalpha-induced E-selectin immunofluorescence imaging, at 2 µM; inhibition: stronger effect = higher value; nuclei count: measured here: cell number, toxicity
# [4] = target: Voltage-gated potassium channel subunit beta-2 (Rattus norvegicus) (UniProt P62483); test: KvBeta enzyme negative modulators, primary screen, biochemical, NADPH fluorescence (AID 622); settings: recombinant KvBeta, 4-cyanobenzaldehyde reduction, at 10 µM, stronger effect = higher value;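 further: slope of raw intensity against log time taken from 70 to 1610 s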
# [5] = target: Voltage-gated potassium channel subunit beta-2 (Rattus norvegicus) (UniProt P62483); test: KvBeta positive modulators, primary screen, biochemical, NADPH fluorescence (AID 623;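 active means NADPH fluorescence slope more negative than the mean of all samples by about 3 SD, 99.7% confidence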;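 further: fluorescence intensity change per second fitted from 20 to 320 s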); settings: Recombinant KvBeta, NADPH fluorescence decrease slope, 10 min; at 10 µM; stronger effect = lower value
# [6] = target: Alpha-2C adrenergic receptor (Homo sapiens) (UniProt P18825); test: modulators of alpha2C/GIRK thallium flux, primary screen, cell-based, HEK293 alpha2C/GIRK1/2 (AID 624;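 active means fluorescence slope after compound addition differing from the mean of all screened samples at 99.7% confidence, in either direction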;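 further: slope of fluorescence ratio to pre-addition baseline per second over 15 to 24 s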); settings: thallium flux BTC fluorescence, at 10 µM, actives lie on both sides
# [7] = inhibitors of Sendai virus-induced IRF3 signaling, primary screen, TLR/RLR signaling modifier project, cell-based, Sendai virus stimulus, luciferase, 10K MLSCN set (AID 602276;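 active means inhibition at or above 50% at 10 µM; inactive means inhibition below 50%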;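 further: firefly luciferase from ISG56 promoter only with Renilla not read in this screen; 0% = Sendai virus plus DMSO and 100% = medium plus DMSO without virus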); settings: HEK293 RL24 IRF3 luciferase reporter, at 10 µM, stronger effect = higher value
# [8] = inhibitors of poly I:C-induced TLR3 signaling, primary screen, cell-based, poly I:C stimulus, luciferase, 10K MLSCN set (AID 602277;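 active means inhibition of the reporter signal at or above 50%; inactive means inhibition below 50%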); settings: HEK293-TLR3 RL24 IRF3 luciferase reporter, at 10 µM, stronger effect = higher value
# Chain of Voltage-gated potassium channel subunit beta-2 (Rattus norvegicus) (P62483 whole entry, looked up): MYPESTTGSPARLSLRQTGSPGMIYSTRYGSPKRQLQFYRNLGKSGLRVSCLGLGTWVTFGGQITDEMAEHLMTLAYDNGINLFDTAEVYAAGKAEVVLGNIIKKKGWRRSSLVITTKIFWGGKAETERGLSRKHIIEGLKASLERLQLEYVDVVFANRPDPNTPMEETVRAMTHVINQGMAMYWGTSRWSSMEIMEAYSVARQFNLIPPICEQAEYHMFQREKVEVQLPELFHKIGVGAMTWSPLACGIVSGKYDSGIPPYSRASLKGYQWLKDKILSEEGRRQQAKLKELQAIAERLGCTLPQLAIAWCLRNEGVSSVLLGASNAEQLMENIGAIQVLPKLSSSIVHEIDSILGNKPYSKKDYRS
# Chain of Alpha-2C adrenergic receptor (Homo sapiens) (P18825 whole entry, looked up): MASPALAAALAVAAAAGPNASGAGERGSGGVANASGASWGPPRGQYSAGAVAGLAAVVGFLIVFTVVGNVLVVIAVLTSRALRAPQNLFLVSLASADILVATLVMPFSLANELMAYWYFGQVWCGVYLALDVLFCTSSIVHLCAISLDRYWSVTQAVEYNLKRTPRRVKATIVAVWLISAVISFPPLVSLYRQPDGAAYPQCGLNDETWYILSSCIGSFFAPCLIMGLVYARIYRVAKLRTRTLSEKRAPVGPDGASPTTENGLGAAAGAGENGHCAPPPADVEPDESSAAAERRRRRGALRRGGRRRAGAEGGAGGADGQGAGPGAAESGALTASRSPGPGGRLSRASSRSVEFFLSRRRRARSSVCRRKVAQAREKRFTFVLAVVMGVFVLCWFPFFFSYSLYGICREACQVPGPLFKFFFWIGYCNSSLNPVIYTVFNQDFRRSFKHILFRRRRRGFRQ
SMILES,cell count [1],inhibition [1],inhibition of aggregation [2],nuclei count [2] [%],inhibition [3],nuclei count [3] [%],fluorescence slope [4],NADPH fluorescence slope [5],slope [6],inhibition [7],inhibition [8]
Cc1ccccc1-n1c(Cn2c(=O)sc3ccccc32)nnc1SCC(N)=O,542,4.5% (inactive),4.1% (inactive),110,-28.8% (inactive),111,-0.518 (inactive),-3.8e-05 (inactive),0.00845 (inactive),16.4% (inactive),25.2% (inactive)
CCOc1ccc(C(=O)Nc2ccc(N3CCN(C)CC3)cc2)cc1Br,434,3.4% (inactive),0.4% (inactive),95.5,6.4% (inactive),89.5,-0.571 (inactive),-3.6e-05 (inactive),0.00342 (inactive),-15.1% (inactive),-22.4% (inactive)
CC(C)CC(=O)Nc1ccccc1-c1nnn(CC(=O)N2CCOCC2)n1,739,-6.7% (inactive),1.9% (inactive),112,25.9% (inactive),106,-0.497 (inactive),-6.6e-05 (inactive),0.00487 (inactive),7.19% (inactive),13.9% (inactive)
Cc1cccc(NC(=O)CCN2CCN(C/C=C/c3ccccc3)CC2)c1,727,4.3% (inactive),4.2% (inactive),98.6,15.3% (inactive),104,-0.511 (inactive),-2.6e-05 (inactive),0.00628 (inactive),13.8% (inactive),6.07% (inactive)
CCN(C(=O)c1cc(Cl)ccc1OC)C1CCCCC1,303,4.5% (inactive),8.5% (inactive),109,15.2% (inactive),113,-0.429 (inactive),-6.2e-05 (inactive),0.00399 (inactive),13.8% (inactive),42% (inactive)
COc1ccc(C)cc1NS(=O)(=O)c1ccc(NS(=O)(=O)c2ccc(NC(C)=O)cc2)cc1,345,-7.8% (inactive),-15.2% (inactive),99.4,-16.4% (inactive),119,-0.514 (inactive),-6e-05 (inactive),0.00545 (inactive),19.9% (inactive),24.8% (inactive)
O=C(OCC(=O)N1CCc2ccccc21)C1=COCCO1,341,-3.1% (inactive),8.9% (inactive),86.5,-37% (inactive),113,-0.633 (inactive),-7.8e-06 (inactive),0.00715 (inactive),-12.3% (inactive),-46.6% (inactive)
CC(c1ccco1)N(Cc1ccco1)C(=O)Nc1ccccc1 (centres undefined),511,1% (inactive),13.9% (inactive),90.3,-45.1% (inactive),97.5,-0.574 (inactive),5.2e-05 (inactive),0.00511 (inactive),-3.9% (inactive),-21.4% (inactive)
CN1C(=O)CC(N2CCC(C(N)=O)(N3CCCCC3)CC2)C1=O (centres undefined),540,5.4% (inactive),-7.1% (inactive),111,10.3% (inactive),117,-0.593 (inactive),-4.9e-05 (inactive),0.00424 (inactive),15% (inactive),16.9% (inactive)
Cn1c(=O)c(=O)n(C)c2cc(S(=O)(=O)N3CCCCC3)ccc21,289,0.7% (inactive),22.5% (inactive),83.6,-3.4% (inactive),87.6,-0.426 (inactive),-7.3e-05 (inactive),0.00642 (inactive),14.8% (inactive),14.6% (inactive)
COc1ccc(CCNC(=O)c2ccc(N3CCCC3=O)cc2)cc1OC,472,-19% (inactive),43.9% (active),62.2,-26% (inactive),89.1,-0.453 (inactive),-0.000105 (inactive),0.00604 (inactive),8.09% (inactive),20.6% (inactive)
O=C(NCc1ccc2c(c1)OCO2)C1CCC(CNS(=O)(=O)c2ccccc2)CC1 (centres undefined),316,8.9% (inactive),-31.1% (inactive),111,-4.9% (inactive),116,-0.489 (inactive),1.3e-05 (inactive),0.00655 (inactive),11.6% (inactive),26.6% (inactive)
COc1cccc(OCC(=O)Nc2ccccc2C(N)=O)c1,681,0.4% (inactive),9.9% (inactive),104,-73.4% (inactive),110,-0.517 (inactive),1.4e-05 (inactive),0.00589 (inactive),-50.2% (inactive),-121% (inactive)
c1ccc(N2CCN(Cc3cn4cccnc4n3)CC2)cc1,683,-18.4% (inactive),-18.4% (inactive),107,-36.1% (inactive),101,-0.494 (inactive),-4e-06 (inactive),0.00602 (inactive),8.99% (inactive),18.5% (inactive)
